Methyltransferases = Primary Screen for Target Class Profiling of Small Molecule Inhibitors of Methyltransferases; calls only at 40 µM; actives 3.9% (n = 25,000); AID 1745853, 2022; purified enzyme, MTase-Glo SAH luminescence; stronger effect = lower value; call rule not given here
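Each enzyme was reacted with SAM and its substrate, with compounds tested once at 40 uM; SAH formed was read by MTase-Glo luminescence.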
An asterisk follows results filed as active; i = inactive; + = active, no number; ! = a repeat was not active. This excerpt belongs to a sample that is enriched for hits. % is scaled to controls: 0 for no effect and ±100 for the full control effect.

SMILES	Methyltransferases
O=C(NCc1ccc(Oc2ccccc2)cc1)c1nc(-c2cc(Br)c(O)c(Br)c2)no1	+
Nc1nc(NC2CC2)cc(-c2cccc(Cl)c2Cl)n1	+
CC1(C(=O)NC2CCCCCC2)Cn2c(cc3sccc32)C(=O)N1Cc1ccc(Cl)cc1 (stereo unspecified)	i
C/C(=C\CC/C(C)=C/CC[C@]1(C)CCc2cc(O)cc(C)c2O1)CC/C=C(\C)C(=O)O	+
CCc1ccc(S(=O)(=O)c2nnn3c2nc(NCCCOC(C)C)c2cc(Cl)ccc23)cc1	i
COc1ccc(CC(=O)Nc2ccc3n(c2=O)C[C@H]2C[C@@H]3CN(C(=O)c3ccc(-c4ccccc4)cc3)C2)cc1	i
Nc1ncnc2c1ncn2C1CCCC1	i
COc1ccc(NC(=O)N2CCc3c2ccc2ccccc32)cc1N1CCN(C)CC1	i
O=C(Cc1ccc(F)cc1)NCc1nnc2ccc(-c3ccc(Cl)cc3)nn12	i
O=C(COc1cc2oc(=O)cc(-c3ccccc3)c2cc1Cl)OCc1ccccc1	i
CC1(C(=O)NC2CCCCCCC2)Cn2c(cc3sccc32)C(=O)N1Cc1ccco1 (stereo unspecified)	i
Cc1ccc(Cl)cc1Nc1nn2c(=O)c3ccc(C(=O)NC4CCC(C)CC4)cc3nc2s1 (stereo unspecified)	i
CC1(C)CCC(C)(C)c2cc(C#Cc3ccc(C(=O)O)cc3)ccc21	+
COC1CCC12CCN(C(=O)c1cnc(C)cn1)CC2 (stereo unspecified)	i
OC[C@H]1O[C@@H](n2cnc3cncnc32)[C@H](O)[C@@H]1O	+
O=C(NC1CCCCC1)c1nn(CCOc2ccccc2)c2c1CNCC2	i
CCCCC#Cc1nc(NC)c2ncn([C@@H]3O[C@H](CO)[C@@H](O)[C@H]3O)c2n1	i
OC[C@H]1O[C@@H](O[C@H]2[C@H](O)[C@@H](CO)O[C@@H](OCc3ccccc3)[C@@H]2O[C@@H]2OC[C@](O)(CO)[C@H]2O)[C@H](O)[C@@H](O)[C@@H]1O	i
CCCn1c(=O)c2cc(F)ccc2n2c(SCc3cc(C)ccc3C)nnc12	i
CCc1nc(-c2cccc(C)c2)c(-c2ccnc(NC(=O)c3ccccc3)c2)s1	i
COCCCN1C(=O)c2cc3occc3n2CC1(C)C(=O)NC1CCC(C)CC1 (stereo unspecified)	i
Cc1ccc(CCNC(=O)CCc2nnc3n(Cc4ccccc4)c(=O)c4ccccc4n23)cc1	i
COc1cc(CO)cc(OC)c1O[C@@H]1O[C@H](CO)[C@@H](O)[C@H](O)[C@H]1O	i
COCC1CCN(CC2(O)CCCN(Cc3cccc(F)c3F)C2=O)CC1 (stereo unspecified)	i
CC(/C=C/[C@]1(O)[C@@]2(C)CO[C@@]1(C)C[C@@H](O)C2)=C\C(=O)O[C@@H]1O[C@H](CO)[C@@H](O)[C@H](O)[C@H]1O	i
SMILES	Methyltransferases
CC1CC(=O)NN=C1c1ccc(NCC(C)(C)NCC(O)COc2cc(Cl)ccc2C#N)cc1 (stereo unspecified)	i
CC1=C(C(=O)OC2CCCCC2)C(c2ccc([N+](=O)[O-])cc2)C2=C(CC(C)(C)CC2=O)N1 (stereo unspecified)	+
COc1ncccc1-c1cc(-c2c(C)noc2C)c2cncn2c1	i
Cn1c(=O)c2[nH]c(-c3ccc(S(=O)(=O)O)cc3)nc2n(C)c1=O	+
CC1(c2noc(C3CC3)n2)CCN(C(=O)CCCc2nc3ccccc3s2)CC1	i
COc1cccc(N2C(=O)c3cc4sccc4n3CC2(C)C(=O)NC2CCCCC2)c1 (stereo unspecified)	i
CSCCC(NS(=O)(=O)c1ccc2c(c1)oc(=O)n2C)C(=O)N1CCN(c2cc(C)ccc2C)CC1 (stereo unspecified)	i
O=C(Cn1ccc2cc(S(=O)(=O)N3CCCCC3)ccc21)NCc1ccc2c(c1)OCO2	i
O=C(Nc1ncc([N+](=O)[O-])s1)c1ccccc1O	i
CC(=O)NC(Cc1ccccc1)C(=O)NC(C(=O)O)C(C)C (stereo unspecified)	i
COCc1ccc2c(c1)c(OC(C)(C)C(=O)NCC1CCOCC1)nn2Cc1ccccc1	i
COCc1noc([C@@H]2CN(C(=O)C3CC=CCC3)C[C@H]2C(N)=O)n1 (stereo partly specified)	i
COc1cc2c(Nc3cc(F)c(Cl)c(Cl)c3)ncnc2cc1OCC1CCCN(C)CCC1	+
COc1cccc(CN2C(=O)c3cc4oc(C)cc4n3CC2(C)C(=O)NC2CCCCCC2)c1 (stereo unspecified)	i
COc1ccc(CC(=O)N[C@H]2[C@H](O)[C@H](O)C[C@@H]2c2ccccc2)cc1	i
O=C(Nc1ccc(Cl)cc1)c1nc(Nc2ccccc2)c2ccccc2n1	i
O=C(O)c1ccc(O)c2ncc(N3CCCN(CCc4cccc5ccccc45)CC3)cc12	+
Cc1ccc(C(=O)Cn2nc3n(C)c(=O)c4ccc(C(=O)NC5CCCC5)cc4n3c2=O)c(C)c1	i
O=C(O)CSc1cc(NS(=O)(=O)c2ccc(Br)cc2)c2ccccc2c1O	+
COc1ccc(OC)c(S(=O)(=O)N2CCC3(CC2)CN(c2ccccc2)C3=O)c1	i
CN(C)c1ccc(CNC(=O)CCCn2ccc3cc(S(=O)(=O)N4CCCC4)ccc32)cc1	i
CN(CCCOc1ccc(Cc2ccccc2)cc1)CCC(=O)O	i
CCOc1ccc(-c2cc3n(n2)CC(C)(C(=O)NC2CCCCC2)N(CCCOC(C)C)C3=O)cc1 (stereo unspecified)	i
COc1ccc(C(=O)N[C@H]2CO[C@H]3[C@@H]2OC[C@@H]3Nc2nccc(-c3cccs3)n2)cc1	i
COC(=O)C(C)(N)Cc1ccc(O)cc1 (stereo unspecified)	i
SMILES	Methyltransferases
CC(CCC1C(C(=O)O)=CC(=O)CC1(C)C)O[C@@H]1O[C@H](CO)[C@@H](O)[C@H](O)[C@H]1O (stereo partly specified)	+
COCCCN1C(=O)c2cc3ccccc3n2CC1(C)C(=O)NC1CCCCCC1 (stereo unspecified)	i
CC1(C(=O)Nc2ccccc2F)COCc2cnc(Nc3ccccc3)nc21 (stereo unspecified)	i
Cc1ccc(NC(=O)CSc2nnc3n(CCc4ccccc4)c(=O)c4ccccc4n23)c(C)c1	i
O=C(Nc1ccc(Cl)cc1)Nc1cccc(-c2cccc(N3CCCC3)n2)c1	i
CC(C)CCNC(=O)C1(C)Cn2c(c(-n3cccc3)c3ccccc32)C(=O)N1Cc1cccs1 (stereo unspecified)	i
O=C(NCc1ccc2c(c1)OCO2)c1sc(=S)n2c1[nH]c(=O)c1ccc(Cl)cc12	+

Screening results as filed in PubChem BioAssay.
